This passage reports outcome and AC50 results from PubChem BioAssay (EPA / NIEHS).

Each structure is given as a SMILES string. The source made the active and inactive calls. The calls were made as follows: active = hit-call score of the fitted dose curve at least 0.9, where 1 is the maximum; inactive = score below 0.9.

A short description of this assay: ATG_GATA_CIS: Attagene CIS-FACTORIAL HepG2 Assay for human GATA Binding Protein (AID 2282944). As to conditions: HepG2 GATA cis-element reporter, Attagene multiplex mRNA; actives raise or lower the signal. The protocol:
ATG_CIS is a cell-based, multiplexed-readout assay that uses HepG2, a human liver cell line, with measurements taken at 24 hours after chemical dosing in a 24-well plate.ATG_GATA_CIS is one of 52 assay component(s) measured or calculated from the ATG_CIS assay. It is designed to make measurements of mRNA induction, a form of inducible reporter, as detected with fluorescence intensity signals by Reverse transcription polymerase chain reaction (RT-PCR) and Capillary electrophoresis technology.Data from the assay component ATG_GATA_CIS was analyzed into 1 assay endpoint. This assay endpoint, ATG_GATA_CIS, was analyzed with bidirectional fitting relative to DMSO as the negative control and baseline of activity. Using a type of inducible reporter, measures of mRNA for gain or loss-of-signal activity can be used to understand the reporter gene at the transcription factor-level as they relate to the gene GATA1. Furthermore, this assay endpoint can be referred to as a primary readout, because this assay has produced multiple assay endpoints where this one serves a reporter gene function. To generalize the intended target to other relatable targets, this assay endpoint is annotated to the dna binding intended target family, where the subfamily is GATA proteins.
Human liver HepG2 cells are transiently transfected with multiple reporter transcription units (MRTUs) in 6-well plates using FuGene 6 reagent (Roche; 3 ml FuGene/1 mg DNA). The MRTU constructs are regulated by a cis-regulating element (promoter). […] A major difference between the CIS and TRANS system is that in CIS activities of endogenous TFs are measured, whereas the TRANS assay evaluates changes in activities of exogenous, chimeric NR-Gal4 proteins. […] At the end of 24 hour incubation, total RNA was isolated using TriZol reagent (Invitrogen). The isolated RNA is then reverse-transcribed using oligo(dT) primer and Mo-MLV reverse transcriptase (Invitrogen) with DNAse I (Ambion) treatment for 30 min. The one-tenth of the produced cDNA was amplified by PCR using Taq DNA polymerase (Invitrogen) and two reporter sequence-specific primers. The PCR products were fluorescently labeled by primer extension with 6-arboxyfluorescein (6-FAM) 5'-labeled reporter sequence-specific primer (2 min at 95 C, 20 s at 68 C and 10 min at 72 C) and these products were digested with 5U of HpaI (New England Biolabs) for 2h at 37 C. The fragments were purified using Qiaquick PCR columns (Qiagen), analyzed on an ABI 3130xL genetic analyzer (Applied Biosystems) with peak positions identified by using a set of X-rhodamine (ROX)-labeled MapMarker1000 molecular weight standards (BioVentures). The raw capillary electrophoresis data was processed using Attagraph software (Attagene).
As to `CCCCC(CC)COC(=O)/C=C\C(=O)OCC(CC)CCCC` (stereo not given), the compound was called inactive.

In the case of `Cc1cccc(Nc2ccccc2C(=O)O)c1C`, the compound was classed as inactive.

Turning to `BrC1CCC(Br)C(Br)CCC(Br)C(Br)CCC1Br` (stereo not given), the AC50 was 66.3 µM (active).

With `CC(=O)C(C)=O`, the compound was called inactive.

As to `OCc1cccnc1`, the compound was classed as inactive.

In the case of `O=C(O)c1ccc([N+](=O)[O-])cc1`, the call was inactive.

With `COc1ccc(Nc2ccccc2)c(C)c1`, the call was inactive.

With `CCCCN`, the result was inactive.

Consider `CCCCCCCCCCCCCCCC(=O)O`, for which the outcome was inactive.

Consider `CC(C)c1ccc(C(C)C)cc1`, for which the call was inactive.

Regarding `Cc1ccc2sc3cccc(C)c3c2c1`, the result was inactive.

Regarding `O=[N+]([O-])c1cc(C(F)(F)F)ccc1Cl`, the result was inactive.

Take `c1ccc2[nH]ccc2c1`: the call was inactive.

Turning to `Clc1cccc(Cl)n1`, the result was inactive.

Consider `Clc1ccc(Cl)c(Cl)c1Cl`, for which the outcome was inactive.

Take `O=Cc1ccc(Cl)c([N+](=O)[O-])c1`: the compound was called inactive.

For the compound `CC1=CCC2C(C1)C2(C)C` (stereo not given), the compound was classed as inactive.

`CCCCCCCCCCC(CO)CCCCCCCC` (stereo not given): the outcome was inactive.

With `COC(C(=O)O)c1ccccc1` (stereo not given), the compound was classed as inactive.

For `COC(=O)c1ccc(C)cc1`, the result was inactive.

With `OC[C@H]1O[C@H](O[C@]2(CCl)O[C@H](CCl)[C@@H](O)[C@@H]2O)[C@H](O)[C@@H](O)[C@H]1Cl`, the result was inactive.

`O=[N+]([O-])c1ccc(Nc2ccc(Nc3ccccc3)c(S(=O)(=O)O)c2)c([N+](=O)[O-])c1`: the outcome was inactive.

As to `C[C@H]1C[C@H]2[C@@H]3CCC4=CC(=O)C=C[C@]4(C)[C@@]3(F)[C@@H](O)C[C@]2(C)[C@@]1(O)C(=O)COP(=O)(O)O`, the result was inactive.

With `CCC(=O)OCc1ccccc1`, the compound was classed as inactive.

Consider `CCCC(=O)C(C)=O`, for which the outcome was inactive.

With `CC1CCC2CC1C2(C)C` (stereo not given), the compound was classed as inactive.

As for `CC1CCC(C(C)(C)O)CC1` (stereo not given), the outcome was inactive.

For `C=CC(=O)OCC(O)COc1ccccc1` (stereo not given), the result was inactive.

For the compound `COc1cc(C=O)ccc1OC(=O)C(C)C`, the compound was called inactive.

On to `CCN(CC)c1ccc2c(-c3ccccc3C(=O)O)c3ccc(=[N+](CC)CC)cc-3oc2c1`, for which the compound was classed as inactive.

Consider `CC(C)Oc1ccccc1O`, for which the outcome was inactive.

Regarding `COc1ccc(O)cc1`, the call was inactive.

On to `c1ccc2sc(SN(C3CCCCC3)C3CCCCC3)nc2c1`, for which the compound was called inactive.

Take `[Ca+2]`: the outcome was inactive.

For the compound `CC(C)(N)CO`, the result was inactive.

As for `CCCCCCCCCCCCCC(=O)O`, the compound was classed as inactive.

For `CCCCCCCCCCCCCOS(=O)(=O)O`, the result was inactive.

On to `OC1C(O)C(O)C(O)C(O)C1O` (stereo not given), for which the call was inactive.

Take `O=C[C@@H](O)[C@H](O)[C@H](O)CO`: the compound was called inactive.

`O=c1[nH]nnc2ccccc12`: the call was inactive.

For orientation: AC50 means the concentration giving half of the maximal activity seen.
